Shown are actives, neighbours in structure and some others; about 9% of the full set was active somewhere.
12-LOX inh: blocks human arachidonate 12S-lipoxygenase; hit rate 1.1% among 580,000; AID 1671190; P18054; purified 12hLO, xylenol orange hydroperoxide absorbance; Potency, µM (top dose mostly 108 µM), without a hit: at the top dose activity change, negative = inhibition, hits mostly inhibitors; note: % is set by controls: 0 for no effect and ±100 for the full control effect
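Purified human 12hLO at 150 nM in 25 mM Hepes, 0.01% Triton X-100, pH 7.0, preincubated 15 min at room temperature with compound. Reaction started with 40 uM arachidonic acid, 30 min at room temperature. Hydroperoxide measured by Fe-xylenol orange, 573/405 nm absorbance ratio.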
G9a inh: inhibitors of human histone lysine methyltransferase G9a; Potency, µM (top dose mostly 102 µM), without a hit: at the top dose activity, negative = inhibition, hits mostly inhibitors; AID 504332; hit rate 8.8% among 350,000; G9a H3K9 monomethylation, AlphaScreen, 2 h; note: % is set by controls: 0 for no effect and ±100 for the full control effect; nearly all actives have a fitted effect of over 75% in size
Target sequence (Q96KQ7 913-1193 limits assumed): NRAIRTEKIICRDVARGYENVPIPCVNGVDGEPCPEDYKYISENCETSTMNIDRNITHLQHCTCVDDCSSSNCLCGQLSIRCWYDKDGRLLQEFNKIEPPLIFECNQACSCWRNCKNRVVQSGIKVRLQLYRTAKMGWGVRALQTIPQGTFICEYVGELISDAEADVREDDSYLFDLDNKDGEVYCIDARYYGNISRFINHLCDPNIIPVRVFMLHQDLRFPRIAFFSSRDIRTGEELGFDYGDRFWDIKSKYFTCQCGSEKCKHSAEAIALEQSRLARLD
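G9a (20 nM) was preincubated 15 min with compound, then reacted 2 h at room temperature with 500 nM biotin-H3K9 peptide and 20 µM SAM. Monomethyl-H3K9 detected by AlphaScreen using anti-H3K9me1 antibody.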
JMJD2A Tudor inh: JMJD2A Tudor domain (human) inhibition | O75164 | AlphaScreen JMJD2A-Tudor / H3K4me3 peptide binding | Potency, µM (titrated, usually from 114 µM), for inactives: at the highest dose activity change, negative = inhibition, hits mostly inhibitors | hit rate 4.4% among 390,000; note: % is set by controls: 0 for no effect and ±100 for the full control effect; nearly all actives have a fitted effect of over 50% in size
HP1b chromo inh: blocks HP1-beta chromodomain binding to methylated histone tails; AID 540317; hit rate 0.56% among 390,000; AlphaScreen HP1-beta / biotin-H3K9me3 peptide binding; Potency, µM (series often up to 114 µM), for the others: at the highest dose activity change, negative = inhibition, usual class: inhibitors; P83916; note: nearly all actives have a fitted effect of over 70% in size
Target sequence (P83916 whole entry, looked up): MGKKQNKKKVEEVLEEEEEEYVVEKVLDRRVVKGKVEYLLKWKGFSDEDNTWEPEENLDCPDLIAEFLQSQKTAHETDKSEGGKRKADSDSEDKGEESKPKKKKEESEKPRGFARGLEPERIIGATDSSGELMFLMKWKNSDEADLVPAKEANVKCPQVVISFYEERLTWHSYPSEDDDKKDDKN
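AlphaScreen: HP1-beta (50 nM) preformed 30 min with biotin-H3(1-18)K9me3 peptide (50 nM) in PBS pH 7.4, 0.01% Tween-20. Compound added for 30 min at RT, then streptavidin donor/nickel chelate acceptor beads (10 ug/mL) for 30 min.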
BAZ2B block: BAZ2B (human) inhibition. Q9UIF8. AlphaScreen BAZ2B-H3K14Ac peptide displacement. Potency, µM (titrated, usually from 114 µM), for the others: at the top dose activity change, negative = inhibition, hits mostly inhibitors. hit rate 4.4% among 360,000; note: % is set by controls: 0 for no effect and ±100 for the full control effect; nearly all actives have a fitted effect of over 60% in size
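In this displacement format the biotinylated H3(5-23) peptide acetylated at Lys14 serves as ligand at 50 nM, with BAZ2B at 50 nM in PBS pH 7.4 containing 0.01% Tween-20. Donor and acceptor beads are 10 ug/mL final.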
PLK1 PBD block: inhibitors of human PLK1 polo-box domain binding; P53350; Plk1 PBD binding of FITC phosphopeptide, fluorescence polarization; Potency, µM, without a hit: max response, negative = inhibition, usual class: inhibitors; hit rate 2.8% among 360,000; note: series mostly up to about 57 µM; % is set by controls: 0 for no effect and ±100 for the full control effect; nearly all actives have a fitted effect of over 65% in size
Numbers without * were called inactive; i = inactive; ? = inconclusive; · = no result given; [ ] = remark or other dose. Calls come from the whole dose curve; as a rule, active = well fitted curve in the direction sought with a large enough effect; inconclusive = small, poorly fitted or top-dose-only effect, or another doubt; inactive = no such curve, though single readings can be large; an effect the other way counts as inactive or inconclusive. Potency is the fitted concentration of half-maximal effect.

SMILES	12-LOX inh	G9a inh	JMJD2A Tudor inh	HP1b chromo inh	BAZ2B block	PLK1 PBD block
COc1c(OC)c2[nH]c(=O)cc3c4ccccc4n(c1=O)c23	-8.5%	-6.6%[12.7 µM]	-6.8%	23.3%	-0.8%	-3.1%
Cc1cc(C)cc(N(C(=O)CCC(=O)Nc2cc(C)on2)C(C(=O)NC2CCCC2)c2ccco2)c1 (stereo not given)	-2.2%	-9.4%	-24.3%	1.6%	-24.6%	-16.9%
CCOC(=O)c1sc(=S)n(-c2ccccc2)c1C	48.6%	?	-1.4%	-10.8%	-18.5%	-10.0%
Cc1nn(C(C)C(=O)N/N=C/c2ccc(N(C)C)cc2)c(C)c1[N+](=O)[O-] (stereo not given)	109.4%	56.2µM*	?	-2.4%	?	-2.4%
Cc1ccc(OCC(=O)NNC(=S)NC(=O)COc2ccccc2)cc1	11.2µM*	·	·	·	·	·
COCCCNC(=O)CC(NCCCOC)C(=O)O (stereo not given)	?	?	-14.6%	-11.8%	-21.8%	-4.3%
COc1ccc(-c2c(-c3cc(OC)cc(OC)c3)n(C)c3ccc(-c4ccc(N(C)C)nc4)cc23)cc1	-36.8%	-0.4%[0.501 µM]	?	-7.8%	?	4.8%
COc1ccc(NC(=O)CN2CCC(NC(=O)C3CCCCC3)CC2)cc1	-2.1%	10.4%[59 µM]	-6.3%	1.3%	13.5%	-8.4%
CC(c1ccccc1)N1CCn2c(nc3cc(NC(=O)c4cccs4)ccc32)C1 (stereo not given)	2.8%	?	-13.4%	12.1%	-2.3%	-14.6%
CC(C)N1CCC(N2CCN(Cc3cnc(-c4ccccc4)s3)CC2CCO)CC1 (stereo not given)	-9.7%	-29.6%	-9.1%	19.0%	-11.3%	-1.6%
CCn1ccc(C(=O)N2C[C@@H](COC)[C@H](c3nc(C)no3)C2)n1	21.8%	·	·	·	·	·
O=C1COc2ccc(C(=O)COC(=O)/C=C/c3ccc(Br)o3)cc2N1	?	28.2µM*	?	-53.3%	44.7µM*	?
O=C(Cn1ncc(Cl)c(Cl)c1=O)NC1CCS(=O)(=O)C1 (stereo not given)	-22.1%	18.4%[59 µM]	-22.4%	54.6%	-11.6%	-25.4%
CC(Sc1nc(C(C)(C)C)cc(-c2ccccc2)c1C#N)C(=O)Nc1ccccc1 (stereo not given)	?	7.94µM*	-0.7%[57.1 µM]	?	7.6%	11.9µM*
CCCCc1cc(=O)oc2cc(OCc3cc(OC)c(OC)c(OC)c3)c(Cl)cc12	-17.2%	-30.8%[59 µM]	-6.5%	17.2%	0.8%	-4.9%
Cc1cccc(-n2nnnc2SCC(=O)c2cc(C)n(CC3CCCO3)c2C)c1 (stereo not given)	-29.2%	0.5%[59 µM]	-6.7%	11.1%	12.4%	-3.7%
O=S(=O)(NCc1c(Cl)cccc1Oc1ccccc1)c1ccc(F)cc1	0.0%	·	31.9%	58.7%	7.8%	3.7%
Cc1nc2nc(SCc3ccc(F)cc3Cl)nn2c(C)c1Cc1ccccc1	-25.3%	12.5%[59 µM]	-2.1%	35.7%	15.9%	·
COc1cc(C2CC(=O)Nc3c2c(C)nn3-c2cc(C)cc(C)c2)ccc1O (stereo not given)	-10.5%	·	·	·	·	·
C[C@@H]1COc2c(N3CCN(C)CC3)c(F)cc3c(=O)c(C(=O)O)cn1c23	·	-7.5%[12.7 µM]	·	·	·	·
COc1ccc(CCNC(=O)c2ccc3nc(-c4ccco4)c(-c4ccco4)nc3c2)cc1OC	·	?	?	?	50.1µM*	26.7µM*
Cc1cc(C)cc(-n2ccnc2SCC(=O)Nc2ccccc2F)c1	-20.3%	14.1µM*	?	?	28.2µM*	·
CCCCc1cc(=O)oc2cc(C)cc(OC(C)C(=O)NCc3ccccn3)c12 (stereo not given)	14.8%	24.0%	4.1%	48.2%	-16.6%	1.5%
COc1ccc(/C=N\NC(=O)c2cc(O)c(O)c(O)c2)cc1COc1ccc(C(=O)OCC(C)C)cc1	0.0%	22.4µM*	?	-7.1%	56.2µM*	0.2%
O=S(=O)(c1ccccc1)c1nc(-c2ccc(Cl)cc2)oc1NCCCN1CCOCC1	-31.9%	44.7µM*	?	-21.3%	-7.2%	-11.0%
SMILES	12-LOX inh	G9a inh	JMJD2A Tudor inh	HP1b chromo inh	BAZ2B block	PLK1 PBD block
Cc1ccc2nc3sc(C(=O)N4CCCc5ccccc54)c(N)c3cc2c1	0.0%	3.16µM*	-35.1%	17.0%	4.2%	-19.6%
N#CCC(=O)N/N=C\c1ccccc1OC/C=C/c1ccccc1	i	30.4%	?	28.6%	50.1µM*	-8.8%
COCCN1C(=O)CS(=O)(=O)C12CCN(C(=O)c1ccc(F)cc1F)CC2	37.2%	·	·	·	·	·
O=C(Nc1cc(S(=O)(=O)N2CCOCC2)ccc1Oc1ccc(F)cc1)C1=COCCO1	0.7%	50.1µM*	-18.4%	10.2%	-0.6%	-3.9%
Cc1cc2cc(C(=O)N3C[C@H]4CC=CC[C@H]4C3)ccc2o1	13.0%	·	·	·	·	·
COc1ccc(C(=O)NC(=S)N2CCOCC2)cc1OC	-5.6%	50.1µM*	-15.6%	8.7%	-30.3%	-17.7%
O=[N+]([O-])c1cc2c(cc1CN1CCN(c3ccccc3F)CC1)OCO2	-23.5%	-18.9%[59 µM]	-31.5%	8.8%	56.2µM*	-2.8%
O=C(O)c1cccc(S(=O)(=O)Nc2ccc(-c3ccccc3)cc2)c1	?	·	-19.9%	14.0%	·	-4.0%
COc1cc(/C=C/[N+](=O)[O-])ccc1OCc1cccc(C(=O)O)c1	·	14.1µM*	-30.8%	7.4%	28.2µM*	5.97µM*
CCCCn1c(=O)[nH]c(=O)c2c1nc(-c1ccc3ccccc3c1)n2CC	-19.5%	5.9%	-9.8%	17.8%	-13.0%	-15.0%
CCCN(CCO)Cc1ccc(F)c(Br)c1	?	15.8µM*	14.1µM*	?	79.4µM*	-0.5%
O=C(CN1CCCCC1)NN(Cc1ccccc1)c1ccccc1	14.1µM*	15.8µM*	-2.3%[11.4 µM]	?	50.1µM*	-6.1%
O=C(Cc1cccs1)Nc1ccc(-c2nc3ccccc3[nH]2)cc1	-1.3%	-27.5%[59 µM]	-9.9%[11.4 µM]	1.2%	-3.2%	29.9µM*
C[N+](C)(C)CC/C=C1/c2ccccc2CSc2ccccc21	7.9%	?	50.1µM*	43.3%	79.4µM*	-10.6%
Cc1cccc2nc(CSc3ccccc3N)cn12	7.7%	·	-17.1%	30.7%	·	?
O=C(CSc1nnc(COc2ccccc2)o1)NCCc1ccccc1	0.0%	-4.0%[59 µM]	3.16µM*	?	6.2%	2.67µM*

From PubChem BioAssay
